Results reported in PubChem BioAssay AID1159580 (chemical genetic matrix, 2015).
Hit rate of the full screen: of about 5,500 compounds, about 2,000 (36%) were called active. Roughly 18% stayed inconclusive and do not appear here. Cut-off read from the data, not from the text of the source: active = normalized growth mostly below about 0.91 (no sharp cut-off); inconclusive = no clear call, values can overlap the other calls; inactive = mostly above about 0.92. This is one part of the list.

Test: chemical genetic growth profiling, strain panel (AID 1159580);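 note: tested at 20 µM; growth read once vehicle control cultures reached saturation at 30 °C; 1 = growth at the plate median or of vehicle wells; lower values mean less growth of the strain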
Settings: growth OD

Measured: normalized growth

CCC[C@H](N[C@@H](C)C(=O)N1[C@H](C(=O)O)C[C@@H]2CCCC[C@@H]21)C(=O)OCC
inactive: S. cerevisiae deletion strains, locus YJR075W, strain HOC1, active compounds read low 1.02 | S. cerevisiae deletion strains, locus YKL009W, strain mrt4, active compounds read low 1.02 | S. cerevisiae deletion strains, locus YKL068W, active compounds read low 1.03 | S. cerevisiae deletion strains, locus YKL085W, strain MDH1 (second series), active compounds read low 1.01 | S. cerevisiae deletion strains, locus YKL085W, strain MDH1, active compounds read low 1.01 | S. cerevisiae deletion strains, locus YKL160W, strain elf1, active compounds read low 1.02 | S. cerevisiae deletion strains, locus YKL190W, strain CNB1, active compounds read low 1.02 | S. cerevisiae deletion strains, locus YKR001C, strain vps1, active compounds read low 1.03 | S. cerevisiae deletion strains, locus YKR026C, strain gcn3, active compounds read low 1.02 | S. cerevisiae deletion strains, locus YKR091W, strain srl3, active compounds read low 1.02 | S. cerevisiae deletion strains, locus YLL001W, strain dnm1, active compounds read low 1.02 | S. cerevisiae deletion strains, locus YLL026W, active compounds read low 1.01 | S. cerevisiae deletion strains, locus YLL041C, strain sdh2, active compounds read low 1.01 | S. cerevisiae deletion strains, locus YLR027C, strain aat2, active compounds read low 1.01 | S. cerevisiae deletion strains, locus YLR039C, strain RIC1, active compounds read low 1.03 | S. cerevisiae deletion strains, locus YLR058C, strain SHM2, active compounds read low 1.01 | S. cerevisiae deletion strains, locus YLR102C, strain apc9, active compounds read low 1.02 | S. cerevisiae deletion strains, locus YLR113W, strain HOG1, active compounds read low 0.988 | S. cerevisiae deletion strains, locus YLR221C, strain rsa3, active compounds read low 1.01 | S. cerevisiae deletion strains, locus YLR258W, strain gsy2, active compounds read low 1.02 | S. cerevisiae deletion strains, locus YLR262C, strain YPT6 (second series), active compounds read low 1.03 | S. cerevisiae deletion strains, locus YLR262C, strain YPT6, active compounds read low 1.04 | S. cerevisiae deletion strains, locus YLR268W, strain sec22, active compounds read low 1.02 | S. cerevisiae deletion strains, locus YLR320W, strain mms22, active compounds read low 1.01 | S. cerevisiae deletion strains, locus YLR330W, strain CHS5, active compounds read low 1.01 | S. cerevisiae deletion strains, locus YLR342W, strain FKS1 (second series), active compounds read low 1.02 | S. cerevisiae deletion strains, locus YLR342W, strain FKS1, active compounds read low 1.03 | S. cerevisiae deletion strains, locus YLR357W, strain rsc2, active compounds read low 0.998 | S. cerevisiae deletion strains, locus YLR370C, strain arc18, active compounds read low 1.01 | S. cerevisiae deletion strains, locus YLR371W, strain rom2, active compounds read low 1.01 | S. cerevisiae deletion strains, locus YLR384C, strain iki3, active compounds read low 1.01 | S. cerevisiae deletion strains, locus YLR418C, strain cdc73, active compounds read low 1.01 | S. cerevisiae deletion strains, locus YML016C, strain PPZ1, active compounds read low 1.01 | S. cerevisiae deletion strains, locus YML032C, strain rad52, active compounds read low 1.02 | S. cerevisiae deletion strains, locus YML120C, strain ndi1, active compounds read low 1.02 | S. cerevisiae deletion strains, locus YML124C, strain tub3, active compounds read low 1.02 | S. cerevisiae deletion strains, locus YMR058W, strain fet3, active compounds read low 1.02 | S. cerevisiae deletion strains, locus YMR078C, strain ctf18, active compounds read low 1.03 | S. cerevisiae deletion strains, locus YMR125W, strain sto1, active compounds read low 0.994 | S. cerevisiae deletion strains, locus YMR129W, active compounds read low 1.02 | S. cerevisiae deletion strains, locus YMR205C, strain PFK2, active compounds read low 1.02 | S. cerevisiae deletion strains, locus YMR223W, strain ubp8, active compounds read low 1.03 | S. cerevisiae deletion strains, locus YMR231W, strain pep5, active compounds read low 1.02 | S. cerevisiae deletion strains, locus YMR263W, strain SAP30, active compounds read low 1.01 | S. cerevisiae deletion strains, locus YMR307W, strain GAS1, active compounds read low 0.976 | S. cerevisiae deletion strains, locus YNL067W, strain RPL9B, active compounds read low 1.01 | S. cerevisiae deletion strains, locus YNL071W, strain lat1, active compounds read low 1.01 | S. cerevisiae deletion strains, locus YNL128W, strain TEP1, active compounds read low 1.01 | S. cerevisiae deletion strains, locus YNL153C, strain GIM3, active compounds read low 1 | S. cerevisiae deletion strains, locus YNL183C, strain NPR1, active compounds read low 0.963 | S. cerevisiae deletion strains, locus YNL209W, strain ssb2, active compounds read low 1.01 | S. cerevisiae deletion strains, locus YNL233W, strain BNI4, active compounds read low 0.996 | S. cerevisiae deletion strains, locus YNL248C, strain rpa49, active compounds read low 1.01 | S. cerevisiae deletion strains, locus YNL250W, strain rad50, active compounds read low 1.02 | S. cerevisiae deletion strains, locus YNL271C, strain bni1, active compounds read low 1.02 | S. cerevisiae deletion strains, locus YNL298W, strain CLA4, active compounds read low 1.01 | S. cerevisiae deletion strains, locus YNL307C, strain MCK1, active compounds read low 1.03 | S. cerevisiae deletion strains, locus YNL322C, strain KRE1 (second series), active compounds read low 1.02 | S. cerevisiae deletion strains, locus YNL322C, strain KRE1, active compounds read low 1.01 | S. cerevisiae deletion strains, locus YNR049C, strain mso1, active compounds read low 1.02 | S. cerevisiae deletion strains, locus YNR052C, strain pop2, active compounds read low 1.02 | S. cerevisiae deletion strains, locus YOL006C, strain TOP1, active compounds read low 1.04 | S. cerevisiae deletion strains, locus YOL012C, strain htz1 0.981 | S. cerevisiae deletion strains, locus YOL147C, strain pex11, active compounds read low 1.02 | S. cerevisiae deletion strains, locus YOR001W, strain rrp6, active compounds read low 1.03 | S. cerevisiae deletion strains, locus YOR061W, strain CKA2, active compounds read low 1.01 | S. cerevisiae deletion strains, locus YOR069W, strain VPS5, active compounds read low 1 | S. cerevisiae deletion strains, locus YOR070C, strain gyp1, active compounds read low 1.02 | S. cerevisiae deletion strains, locus YOR080W, strain dia2, active compounds read low 1.03 | S. cerevisiae deletion strains, locus YOR083W, strain WHI5, active compounds read low 1.02 | S. cerevisiae deletion strains, locus YOR106W, strain vam3, active compounds read low 1.04 | S. cerevisiae deletion strains, locus YOR136W, strain idh2, active compounds read low 1.02 | S. cerevisiae deletion strains, locus YOR144C, strain elg1, active compounds read low 1.02 | S. cerevisiae deletion strains, locus YOR184W, strain ser1, active compounds read low 1.03 | S. cerevisiae deletion strains, locus YOR231W, strain MKK1, active compounds read low 0.999 | S. cerevisiae deletion strains, locus YOR265W, strain rbl2, active compounds read low 1.01 | S. cerevisiae deletion strains, locus YOR270C, strain vph1, active compounds read low 1.05 | S. cerevisiae deletion strains, locus YOR290C, strain snf2, active compounds read low 1 | S. cerevisiae deletion strains, locus YOR316C, strain cot1, active compounds read low 1.02 | S. cerevisiae deletion strains, locus YPL051W, strain arl3, active compounds read low 1.02 | S. cerevisiae deletion strains, locus YPL055C, strain LGE1, active compounds read low 1.01 | S. cerevisiae deletion strains, locus YPL078C, strain atp4, active compounds read low 1.03 | S. cerevisiae deletion strains, locus YPL106C, strain sse1, active compounds read low 1.02 | S. cerevisiae deletion strains, locus YPL240C, strain hsp82, active compounds read low 1.02 | S. cerevisiae deletion strains, locus YPL241C, strain CIN2, active compounds read low 1.03 | S. cerevisiae deletion strains, locus YPL256C, strain CLN2, active compounds read low 1 | S. cerevisiae deletion strains, locus YPR119W, strain clb2, active compounds read low 1.03 | S. cerevisiae deletion strains, locus YPR141C, strain kar3, active compounds read low 1.02 | S. cerevisiae deletion strains, locus YPR163C, strain tif3, active compounds read low 1.02 | S. cerevisiae deletion strains, locus YPR167C, strain met16, active compounds read low 1.01 | S. cerevisiae deletion strains, strain wtn01, active compounds read low 1.01 | S. cerevisiae strains, strain wild type, active compounds read low 1.01
